Compounds without any hit were thinned out: in the full panel of roughly 83,000, 20% have a hit.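 Cell lines were cultured in 96-well plates, exposed to a single compound concentration, and assessed for percent growth 48 hours later.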 The source made the active and inactive calls.
tested on: HS 578T breast; experiment: NCI-60 one-dose screen, 48 h (100 = growth as untreated, 0 = no growth, -100 = all killed); settings: 10 µM unless noted
Protocol: Growth inhibition of the HS 578T human tumor cell line is measured as a screen for anti-cancer activity. Cells are grown in 96 well plates and exposed to the test compound for 48 hours. Compounds are tested at a single concentration, which is 10^-5 M for most compounds. The reported endpoint is percent growth (GI% or GIPRCNT), where numbers from 0 - 100% represent growth inhibition, and numbers from -100% - 0 represent cell death. For example, a value of 40 represents 60% growth inhibition. A value of 0 means no net growth occurred over the course of the experiment. A value of -40 indicates 40% of cells at the beginning of the experiment died by the end of the experiment. A value of -100 means all cells are dead at the end of the experiment.
NCI-60 Human Tumor Cell Lines Screen was performed using the standard one-dose NCI protocol, which is described in more detail at https://dtp.cancer.gov/discovery_development/nci-60/default.htm.
Compounds with GIPRCNT values below 10 were considered active. Activity score was based on GIPRCNT using the following formula: […]
Score is 0 for GIPRCNT values of 100 or above, 50 for GIPRCNT values of 0, and 100 for GIPRCNT values of -100.

Compound	growth
C=C1C(=O)O[C@H]2[C@H]1CC/C(CNC(=O)c1cc3ccccc3[nH]1)=C\CC[C@@]1(C)O[C@@H]21	42.7% (inactive)
Cc1[nH]c(C(=O)Nc2ccc(C(N)=O)cc2NC(C)C)c(Cl)c1Cl	82.6% (inactive)
COc1ccc2nc3ccccc3c(NCc3ccccc3)c2c1	25.2% (inactive)
O=C1c2cc3c(cc2-c2c1c1ccc(Cl)cc1c(=O)n2C[C@H](O)CO)OCO3	26.2% (inactive)
CCOC(=O)C1CCN(c2ccc(N3C[C@@H](CNCc4ccc(C(=N)N)cc4)OC3=O)cc2)CC1	102% (inactive)
COc1cccc(NC(=O)c2cccc(C3CCc4c(cc(OC)c(OC)c4OC)O3)c2)c1 (stereo not given)	86.6% (inactive)
CCCCn1sc(=O)n(Cc2ccc(CNC(=O)OCc3ccc4c(Br)cc(Br)c(O)c4n3)cc2)c1=O	18.6% (inactive)
COc1cc(C(=O)C(=O)c2cc(OC)c(O)c(OC)c2)cc(OC)c1O	110% (inactive)
CCOC(=O)c1c(-c2ccc(Cl)cc2)c(C#N)c2c(C#N)c(N)nn2c1N	75.3% (inactive)
C=CC(=O)N1CCN(c2ccc3cccc(NC(=O)c4cnc(C)cn4)c3n2)CC1	34.3% (inactive)
Cc1ccc(/C=C(\C#N)C(=O)Nc2ncc(Cc3cc(Cl)ccc3Cl)s2)o1	13% (inactive)
CC(=O)c1c(Nc2ccc(F)c(F)c2F)[nH]c2c(F)cc(F)cc2c1=O	4.13% (active)
Cn1c(O)c(C(/C=C/c2ccccc2)=Nc2ccccc2N)c(=O)n(C)c1=O	110% (inactive)
COc1cc2nc(Nc3cccc(F)c3)nc(Nc3cc(C)[nH]n3)c2cc1OC	-59.3% [20 µM] (active)
O=C(CN1CCN(c2cc3c(cc2F)c(=O)c(C(=O)O)cn3C2CC2)CC1)N/N=C/c1ccncc1	101% (inactive)
C=C1C(=O)O[C@H]2[C@H]1CC/C(COC(=O)NCCCCCCCCNC(=O)OC/C1=C/CC[C@@]3(C)O[C@H]3[C@H]3OC(=O)C(=C)[C@@H]3CC1)=C\CC[C@@]1(C)O[C@@H]21	17.4% (inactive)
COc1cccc(/C=C/C(=O)c2cc3c(N)c(C(=O)Nc4cccc(Cl)c4C)sc3nc2C)c1	4.67% (active)
CN1CCN(c2ccc(NC(=O)c3cncnc3Nc3ccc4c(ccn4Cc4cccc(F)c4)c3)cc2)CC1	68.3% (inactive)
CCCn1c(=S)sc2c1nc(C)n1c(Nc3ccccc3)nnc21	97.4% (inactive)
Nc1ccc([N+](=O)[O-])cc1N=C/C=C/c1ccccc1	67.4% (inactive)

Compound	growth
CCOC(=O)c1c2c(n3ccccc13)C(=O)c1ncccc1C2=O	52.6% (inactive)
CC1(C)C2CC=C(/C=N/NC(=O)C3CCC(=O)N3)C1C2 (stereo not given)	104% (inactive)
CCNCc1ccc(O)c2ncccc12	39.9% (inactive)
COc1cc2c(c(OC)c1OC)C(=O)N[C@@H]1[C@@H](O)[C@@H](O)[C@H](O)C[C@@H]21	108% (inactive)
CS(=O)(=O)Nc1cc(-c2ccc3ncnc(Nc4ccc5c(cnn5Cc5cccnc5)c4)c3c2)cnc1Cl	-2.21% (active)
O=C(/C=C/C12c3ccccc3C(c3ccccc31)C1C(=O)NC(=O)C12)c1ccccn1 (stereo not given)	40.1% (inactive)
Cn1c(/C=C/[N+](=O)[O-])cc2ccccc21	70.2% (inactive)
COc1cc(C(=O)c2c(-c3ccccc3)oc3c(OC)cccc23)cc(OC)c1O	4.85% (active)
CN(C)c1ccc(C(=NO)c2ccc(N(C)C)cc2)cc1	51.1% (inactive)
Cc1cc2oc(=O)cc(CP(=O)(O)O)c2cc1O	94.5% (inactive)
CC(=O)c1cc(-c2ccccc2N)n(-c2ccc3c(c2)OCO3)c1C	32.6% (inactive)
O=C(/C=C\c1ccco1)/C=C/c1ccco1	105% (inactive)
C#CCOc1cccc(-c2ncc3cc(NC(=O)CCl)ccc3n2)c1	31.7% (inactive)
COc1cc2cc(NCc3ccc(OC(F)F)cc3)nc(C)c2cc1OC	77.6% (inactive)
CCN(CC)c1ccc(/C=N\NC(=O)c2cccc(Nc3ccnc(C(F)(F)F)c3)c2)c(O)c1	57.8% (inactive)
Fc1ccc(COc2ccc(Nc3ncnc4sc5c(c34)CCCC5)cc2)cc1	98.8% (inactive)
COc1cc2cc(Oc3ccc(NC(=O)Nc4ccccc4)cc3)c(C)nc2cc1OCCN1CCCCC1	70.4% (inactive)
O=C(Nc1ccccc1)c1sc(-c2ccccc2)cc1O	92% (inactive)
C=NNc1ccccc1	97.7% (inactive)
O[C@@H](c1cc(C(F)(F)F)nc2c(C(F)(F)F)cccc12)[C@H]1CCCCN1	58.2% (inactive)

From PubChem BioAssay (NCI)
